# Measurements taken from PubChem BioAssay AID651593 (National Center for Advancing Translational Sciences (NCATS), 2012).
# Where “and” joins values, the source holds several entries; their conditions need not be identical. Equal entries are not always repeated. Out of some 1,100 compounds screened, about 860 (78%) were called active. Inconclusive results (about 19%) are left out. Calls follow the shape of the dose curve; as a rule, active = well fitted activation curve with a large enough effect; inconclusive = small, poorly fitted or top-dose-only effect; inactive = flat fitted curve, though single readings scatter. So high a share suggests a set chosen from earlier hits. The list shows a part of the results.
# Assay: qHTS of Nrf2 Activators: Hit Validation in Primary Assay; also: nearly all actives have a fitted effect of over 70% in size
# Settings: Nrf2/ARE reporter cell assay; Potency: activation; series mostly up to 46.1 µM
# In short: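 AREc32 cells stably carrying an ARE-driven firefly luciferase, plated overnight, then exposed 24 h at 37 °C to compounds at several concentrations. ARE activation read as luminescence with Steady-Glo after 30 min at room temperature.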
# Potency is read from the fitted curve at half-maximal effect.
row,SMILES,Potency
1,CCCS(=O)(=O)c1nc(S(=O)(=O)c2ccc(C)cc2)c(N2CC(C)OC(C)C2)s1 (stereo unspecified),inactive
2,Nc1c(Cl)cc(N=Nc2ccccc2)cc1Cl,2.59 µM (active)
3,O=C(CSc1nc2ccccc2s1)N/N=C/c1ccco1,8.2 µM (active)
4,O=C1c2cccc3cccc(c23)C(=O)N1CCCN(C(=O)c1cccs1)c1cccc(F)c1,2.31 µM (active)
5,COC(=O)c1sccc1NC(=O)c1cc(C)on1,16.4 µM (active)
6,COc1ccc(NC(=O)Nc2nnc(-c3ccccc3F)s2)cc1,1.84 µM (active)
7,CC(=NNC(=O)CSc1nc2ccccc2o1)c1ccco1,7.31 µM (active)
8,COC(=O)c1ccc2nc(-c3ccc(F)cc3)c(CC3CCCCC3)n2c1,9.2 µM (active)
9,NC(=O)c1c(NC(=O)c2ccc([N+](=O)[O-])o2)sc2c1CCCC2,2.91 µM (active)
10,Cc1ccc(C(=O)/C=C/c2ccc(-c3ccccc3[N+](=O)[O-])o2)cc1,2.06 µM (active)
11,O=C(CCN1C(=O)c2cccc3cccc(c23)C1=O)Nc1ccon1,4.61 µM (active)
12,Cc1nc(NCc2ccco2)nc2c1C(=O)CC(C)C2 (stereo unspecified),1.84 µM (active)
13,CCOc1cc2ccccc2cc1C(=O)Nc1ccccn1,3.66 µM (active)
14,Brc1cc(Br)c2nc(-c3cccs3)ccc2c1,4.11 µM (active)
15,O=c1cc(-c2ccccc2)oc2ccc(Cl)cc12,3.26 µM (active)
16,Cc1nc(/N=C(\N)NC(=O)c2ccccc2)nc2ccccc12,2.31 µM (active)
17,O=C(COc1cccnc1[N+](=O)[O-])Nc1cccc2ccccc12,16.4 µM (active)
18,O=[N+]([O-])c1cccc2ccc(/C=C/c3ccc(Cl)cc3)nc12,1.16 µM (active)
19,S=c1[nH]nc(-c2ccncc2)n1/N=C/C=C/c1ccco1,8.2 µM (active)
20,[O-][n+]1onc2c1CCc1c-2nn(-c2ccccc2Cl)[n+]1[O-],0.92 µM (active)
21,O=C(CSc1cccc[n+]1[O-])Nc1cc([N+](=O)[O-])ccc1Cl,20.6 µM (active)
22,N=c1oc2ccccc2cc1-c1nc(-c2ccccc2)cs1,3.66 µM (active)
23,CCn1nc(C)c(Br)c1-c1nc(-c2cccc(C)c2)no1,8.2 µM (active)
24,O=C1c2cccc3cccc(c23)C(=O)N1Cc1ccco1,5.17 µM (active)
25,Cc1ccc(C(=O)Nc2nc(-c3ccco3)c(-c3ccco3)s2)o1,0.92 µM (active)
26,O=C(Nc1ccc2nsnc2c1)c1cccs1,6.51 µM (active)

row,SMILES,Potency
1,N#Cc1sc2nc(-c3ccccc3)cc(C(F)(F)F)c2c1N,2.59 µM (active)
2,O=C1Nc2ccccc2/C1=C/c1ccccc1Cl,2.31 µM (active)
3,Cc1cc(C)c(C#N)c(SCC(=O)c2cccs2)n1,5.17 µM (active)
4,C=CCc1cccc(C=Nc2cc(Br)ccc2O)c1O,3.26 µM (active)
5,O=C1NC(=Nc2ccccc2)S/C1=C\C=C\c1ccco1,2.31 µM (active)
6,COc1cc2c(cc1NC(=O)c1ccco1)CCCC2,3.26 µM (active)
7,CCCNc1ccc(-c2nc(-c3ccco3)no2)cc1[N+](=O)[O-],2.31 µM (active)
8,COc1ccccc1NC(=O)c1ccc(Cl)c(S(=O)(=O)NCc2ccco2)c1,10.3 µM (active)
9,Cc1ccc(S(=O)(=O)c2nc(S(C)(=O)=O)sc2N2CCC(O)CC2)cc1,9.2 µM (active)
10,Clc1ccccc1C=NNc1ccccn1,2.31 µM (active)
11,Cc1cc(NC(=O)C2CCCC2)nc2c1c(=O)oc1ccccc12,2.31 µM (active)
12,CC(=O)Nc1ccc(S(=O)(=O)c2ccnc3cc(Cl)ccc23)cc1,14.6 µM (active)
13,CC(=O)c1ccccc1NC(=O)COC(=O)/C=C/c1ccc(C)o1,3.66 µM (active)
14,COC(=O)c1ccccc1NC(=O)/C=C/c1ccco1,0.411 µM (active)
15,CCOc1ccsc1C(=O)NNC(=O)c1ccco1,5.8 µM (active)
16,COc1ccc(O)c(-c2cc(-c3ccc(F)cc3)n[nH]2)c1,7.31 µM (active)
17,O=C(/C=C/c1cccc([N+](=O)[O-])c1)n1cnc2ccccc21,4.61 µM (active)
18,CCOC(=O)c1ccccc1N/C=C/C(=O)c1cccs1,2.31 µM (active)
19,COc1ccc2oc3ccccc3c(=O)c2c1,23.1 µM (active)
20,COc1cc2c(c(Br)c1N)-c1cc(Br)c(N)cc1C2=O,4.11 µM (active)
21,Cc1cc(NC(=O)Nc2cc(Cl)sc2Cl)no1,4.11 µM (active)
22,Clc1ccccc1NN=Cc1ccccn1,5.8 µM (active)
23,O=c1c2cc3c(=O)n(-c4ccccc4O)c(=O)c3cc2c(=O)n1-c1ccccc1O,inactive
24,CC(=O)Cn1nnc2sc(-c3ccccc3)cc2c1=O,2.06 µM (active) and 5.8 µM (active)
25,Cc1ccc(NC(=O)c2cc(=O)c3ccccc3o2)cc1,20.6 µM (active)
26,Cc1ccc(C)c(-c2nnc(NC(=O)c3ccc([N+](=O)[O-])o3)o2)c1,2.91 µM (active)

row,SMILES,Potency
1,Cc1ccc(N=C2NC(=O)/C(=C/C=C/c3ccco3)S2)cc1,2.06 µM (active)
2,CCc1nnc(NC(=O)/C=C/c2ccco2)s1,6.51 µM (active)
3,COc1cc2c(cc1NC(=O)c1cccc(F)c1)CCCC2,2.59 µM (active)
4,O=C(Cn1cnc2scc(-c3cccc([N+](=O)[O-])c3)c2c1=O)NCc1ccco1,7.31 µM (active)
5,O=c1cc(/C=C/c2ccccc2)oc2ccccc12,2.31 µM (active)
6,CCn1c(NC(=O)c2ccccc2)nc2ccccc21,3.66 µM (active)
7,Cc1cc(C)n(S(=O)(=O)/C=C/c2ccccc2)n1,4.61 µM (active)
8,O=C(CCCCCCC(=O)Nc1ccccc1)NO,2.31 µM (active)
9,CN1CCN(C(=O)CCN2C(=O)/C(=C/c3cccc(Br)c3)SC2=S)CC1,5.17 µM (active)
10,O=C(NC(=S)Nc1ccc(Br)cn1)c1cccs1,2.91 µM (active)
11,O=C(Nc1ccccn1)Nc1ccccc1[N+](=O)[O-],4.11 µM (active)
12,S=c1[nH]nc(-c2ccco2)n1/N=C/c1ccc(Br)s1,2.31 µM (active)
13,O=C(CC1S/C(=N/N=C/c2ccco2)NC1=O)Nc1ccccc1 (stereo unspecified),1.84 µM (active)
14,O=C(Nc1ccc(F)cc1F)c1cc(-c2ccco2)nc2ccccc12,0.731 µM (active)
15,CCc1nc(Nc2cccc(F)c2)c2oc3ccccc3c2n1,2.91 µM (active)
16,Cc1c(NC(=O)Nc2cccs2)cccc1[N+](=O)[O-],11.6 µM (active)
17,COC(=O)c1c(NC(=O)/C=C/C(=O)O)sc(C)c1-c1ccc(C(C)C)cc1,10.3 µM (active)
18,O=C(CC(=O)c1ccccn1)c1ccccc1,3.66 µM (active)
19,[O-][n+]1onc2c3cc(-c4ccccc4)nnc3ccc21,8.2 µM (active)
20,NC(=O)c1nc(Nc2ccccc2)sc1NC(=O)c1ccccc1Br,2.31 µM (active)
21,Cc1ccc(C(=O)OCc2c(C)noc2C)cc1NC(=O)c1ccco1,4.11 µM (active)
22,CN(N=Cc1ccccc1O)c1ccc2ccccc2n1,2.91 µM (active)
23,O=C(COC(=O)c1cc2ccccc2cc1O)Nc1ccccc1F,20.6 µM (active)
24,O=C(Nc1ccc2c(c1)C(=O)NC2=O)c1ccccc1,20.6 µM (active)
25,Cc1ccsc1/C=N/N=C1\C(=O)Nc2ccccc21,7.31 µM (active)
26,O=C(N/N=C/C=C/c1ccco1)c1cnccn1,9.2 µM (active)

row,SMILES,Potency
1,O=C(Nc1ccccn1)c1csc2c1CCCC2,5.8 µM (active)
2,COC(=O)CSc1nc2ccccn2c(=O)c1C=O,20.6 µM (active)
3,Cn1c(=O)c2nc(-c3ccccc3)oc2c2ccccc21,1.84 µM (active)
4,CS(=O)(=O)Cc1nc2ccccc2oc1=O,20.6 µM (active)
5,O=c1nc2c(O)cccn2c2c1c(=O)[nH]c1ccccc12,2.31 µM (active)
6,CC(=O)Nc1nc2cccc([N+](=O)[O-])c2s1,1.84 µM (active)
7,Cc1ccc(Cl)c2sc(NC(=O)C3CC3)nc12,5.8 µM (active)
8,Fc1cccc(Cc2c(-c3ccco3)nc3c4ccccc4ccn23)c1,2.91 µM (active)
9,O=C(CCS(=O)(=O)c1ccccc1)Nc1nc2ccc(F)cc2s1,18.4 µM (active)
10,O=C(N/N=C/c1ccco1)Nc1ccccc1,8.2 µM (active)
11,S=c1[nH]nc(COc2ccccc2)n1/N=C/C(Cl)=C/c1ccccc1,4.61 µM (active)
12,O=C(Nc1cccn2ncnc12)c1cccc(C(F)(F)F)c1,18.4 µM (active)
13,Cc1cc(N/N=C/c2c(O)ccc3ccccc23)nc(-c2ccccc2O)n1,inactive
14,O=C1COc2ccc(C(=O)COC(=O)/C=C/c3ccco3)cc2N1,2.06 µM (active)
15,Clc1ccc(C=Cc2ccccn2)c(Cl)c1,3.66 µM (active)
16,Cc1ccnc(SCC(=O)c2ccc(Br)cc2)c1C#N,2.31 µM (active)
17,COc1cccc(C(=O)Nc2cc(C)c3c(=O)oc4ccccc4c3n2)c1,2.06 µM (active)
18,CC(=O)N(/N=C1\Sc2ccccc2C1=O)c1ccccc1,20.6 µM (active)
19,COc1cc(OC)c(NC(=O)c2ccco2)cc1Cl,13 µM (active)
20,O=C(Nc1nc2ccccc2[nH]1)c1ccc(Cl)c([N+](=O)[O-])c1,20.6 µM (active)
21,C/C(=N\NC(=O)c1cccc(Br)c1)c1ccccn1,4.61 µM (active)
22,O=C(/C=C/c1ccc(-c2ccccc2[N+](=O)[O-])o1)c1ccc(Br)cc1,1.84 µM (active)
23,O=c1cc(-c2ccccc2)nc2c(Cl)cc(Cl)cn12,3.66 µM (active)
